# Experimental data from PubChem BioAssay AID1004 (SRMLSC, 2008).
# Active and inactive are the calls of the source.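 Rule for the calls: active = viability at 10 µM of 29.74% or lower, 3 SD below the compound median; inactive = the rest.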
# Assay: viability of HCT116 lacking mutant beta-catenin – cell-based, DP diverse set, validation, pilot screen (AID 1004)
# Conditions: HCT116 (mutant beta-catenin deleted) viability, CellTiter-Glo, 60 h; at 10 µM; stronger effect = lower value
row,Compound,viability
1,Cc1ccc(Cl)c(Nc2ccccc2C(=O)O)c1Cl,98.9% (inactive)
2,CC1(COc2ccc(CC3SC(=O)NC3=O)cc2)CCCCC1 (stereo not given),97% (inactive)
3,C/C(=C\CNc1ncnc2c1ncn2[C@@H]1O[C@H](CO)[C@@H](O)[C@H]1O)CO,102% (inactive)
4,OCCN(CCO)c1nc(N2CCCCC2)c2nc(N(CCO)CCO)nc(N3CCCCC3)c2n1,109% (inactive)
5,CCC[C@@H]1C[C@@H](C(=O)NC(C(C)Cl)[C@H]2O[C@H](SC)[C@H](O)[C@@H](O)[C@H]2O)N(C)C1 (stereo not given in full),95.6% (inactive)
6,O=C(c1ccc(F)cc1)C1CCN(CCn2c(=O)[nH]c3ccccc3c2=O)CC1,104% (inactive)
7,C[C@]12CCC(=O)C=C1CC[C@@H]1[C@@H]2[C@@H](O)C[C@@]2(C)[C@H]1CC[C@]2(O)C(=O)CO,98.9% (inactive)
8,CC1(C)[C@@H](O[C@H]2O[C@H](C(=O)O)[C@@H](O)[C@H](O)[C@H]2O[C@@H]2O[C@H](C(=O)O)[C@@H](O)[C@H](O)[C@H]2O)CC[C@]2(C)[C@H]3C(=O)C=C4[C@@H]5C[C@@](C)(C(=O)O)CC[C@]5(C)CC[C@@]4(C)[C@]3(C)CC[C@@H]12,101% (inactive)
9,c1ccc2nc3ccccc3cc2c1,100% (inactive)
10,COc1ccc2cc3[n+](cc2c1OC)CCc1cc2c(cc1-3)OCO2,99.8% (inactive)
11,O=c1c(-c2ccc(O)cc2)coc2cc(O)ccc12,91% (inactive)
12,CCC(C)C(O)C(C)C(=O)C(C)/C=C(\C)CC(C)C1OC(=O)C1CC (stereo not given),107% (inactive)
13,O=C(O)c1cc(=O)c2c(OCC(O)COc3cccc4oc(C(=O)O)cc(=O)c34)cccc2o1,100% (inactive)
14,COc1cc(-c2ccc(=O)[nH]n2)ccc1OC(F)F,105% (inactive)
15,COc1ccc2nc(S(=O)Cc3ncc(C)c(OC)c3C)[nH]c2c1 (stereo not given),96.8% (inactive)
16,CN(C)c1ccc(/C=C2\C(=O)Nc3ccccc32)cc1,80.2% (inactive)
17,CSc1ccc(/C=C2/C(C)=C(CC(=O)O)c3cc(F)ccc32)cc1,96% (inactive)
18,NCC(=O)N[C@@H](CCCN=C(N)N)C(=O)NCC(=O)N[C@@H](CC(=O)O)C(=O)N[C@@H](CC(N)=O)C(=O)N1CC[C@@H](C(=O)O)C1,95.6% (inactive)
19,COc1ccc2cc1Oc1ccc(cc1)C[C@H]1c3c(cc4c(c3Oc3cc5c(cc3OC)CCN(C)[C@@H]5C2)OCO4)CCN1C,66.6% (inactive)
20,C=C(C)[C@H]1CC=C(CO)CC1,99.5% (inactive)
21,C[C@@H]1C(=O)O[C@@H]2CC34C5CC(C(C)(C)C)[C@]36C(O)C(=O)O[C@@H]6O[C@@]4(C(=O)O5)[C@@]12O (stereo not given in full),72.1% (inactive)
22,O=C1OC(c2cc(I)c(O)c(I)c2)(c2cc(I)c(O)c(I)c2)c2ccccc21,97.5% (inactive)
23,COC(=O)c1cc2c(s1)-c1ccccc1OC2,98% (inactive)
24,COc1cccc2c1C(=O)c1c(O)c3c(c(O)c1C2=O)C[C@@](O)(C(=O)CO)C[C@@H]3OC1C[C@@H](N)[C@H](O)[C@H](C)O1 (stereo not given in full),27.4% (active)
25,COc1ccc2c(c1)c(CC(=O)O)c(C)n2C(=O)c1ccc(Cl)cc1,101% (inactive)
26,Cc1c2oc3c(C)ccc(C(=O)N[C@@H]4C(=O)N[C@H](C(C)C)C(=O)N5CCC[C@H]5C(=O)N(C)CC(=O)N(C)[C@@H](C(C)C)C(=O)O[C@@H]4C)c3nc-2c(C(=O)N[C@@H]2C(=O)N[C@H](C(C)C)C(=O)N3CCC[C@H]3C(=O)N(C)CC(=O)N(C)[C@@H](C(C)C)C(=O)O[C@@H]2C)c(N)c1=O,26% (active)
27,CC(C)=CCC[C@](C)(O[C@@H]1O[C@H](CO)[C@@H](O)[C@H](O)[C@H]1O)[C@H]1CC[C@]2(C)[C@@H]1[C@H](O)C[C@@H]1[C@@]3(C)CC[C@H](O[C@@H]4O[C@H](CO)[C@@H](O)[C@H](O)[C@H]4O[C@@H]4O[C@H](CO)[C@@H](O)[C@H](O)[C@H]4O)C(C)(C)[C@@H]3[C@@H](O)C[C@]12C,93.8% (inactive)
28,CNCCC(Oc1ccc(C(F)(F)F)cc1)c1ccccc1 (stereo not given),94.1% (inactive)
29,NC(=O)c1cccc(N)c1,108% (inactive)
30,COc1cc2c(c(OC)c1OC)-c1ccc(OC)c(=O)cc1[C@@H](NC(C)=O)CC2,39.6% (inactive)
